The list is not random: actives were taken first. Their share in the collection is about 4.5%.
Mdm2-MdmX inh – human Mdm2/MdmX binding inhibition; AID 485346; inhibition, % at 8 µM; 330,000 compounds, 3% hits; SaOS-2 split-luciferase Mdm2/MdmX complementation, luminescence;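 active = inhibition of at least 50% at 8 µM in the primary screen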
Target sequence (O15151 whole entry, looked up): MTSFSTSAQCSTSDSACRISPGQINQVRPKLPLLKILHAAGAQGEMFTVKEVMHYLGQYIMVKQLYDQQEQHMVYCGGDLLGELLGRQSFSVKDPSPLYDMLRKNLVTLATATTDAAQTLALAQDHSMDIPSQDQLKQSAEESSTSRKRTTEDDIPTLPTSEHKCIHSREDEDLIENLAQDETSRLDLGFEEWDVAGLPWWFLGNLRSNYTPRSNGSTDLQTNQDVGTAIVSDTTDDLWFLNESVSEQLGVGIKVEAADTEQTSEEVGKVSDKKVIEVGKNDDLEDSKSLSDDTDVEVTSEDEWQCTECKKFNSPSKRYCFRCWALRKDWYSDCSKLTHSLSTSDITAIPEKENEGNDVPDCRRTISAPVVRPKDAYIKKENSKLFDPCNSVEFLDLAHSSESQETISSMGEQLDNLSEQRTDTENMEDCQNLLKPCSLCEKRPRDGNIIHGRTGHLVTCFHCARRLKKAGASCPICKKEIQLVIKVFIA
Target sequence (Q00987 whole entry, looked up): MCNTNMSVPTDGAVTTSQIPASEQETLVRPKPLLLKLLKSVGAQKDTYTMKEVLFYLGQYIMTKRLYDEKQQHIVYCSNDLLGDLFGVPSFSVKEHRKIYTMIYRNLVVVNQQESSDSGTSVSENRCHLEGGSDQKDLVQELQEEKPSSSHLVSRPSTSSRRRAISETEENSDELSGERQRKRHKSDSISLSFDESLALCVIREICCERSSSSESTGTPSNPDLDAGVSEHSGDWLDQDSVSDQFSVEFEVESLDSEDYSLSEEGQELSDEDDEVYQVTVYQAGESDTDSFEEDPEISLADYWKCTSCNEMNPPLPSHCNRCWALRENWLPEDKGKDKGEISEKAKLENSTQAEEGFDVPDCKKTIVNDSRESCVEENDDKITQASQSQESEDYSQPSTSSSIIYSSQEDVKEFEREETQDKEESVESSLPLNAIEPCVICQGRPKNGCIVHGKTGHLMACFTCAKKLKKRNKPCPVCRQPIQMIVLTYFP
697 NFkB inh – lowers PMA/ionomycin-induced NF-kB signal in 697 B cells; 697 B-cell NF-kB luciferase reporter, 16 h; inhibition, % at 4 µM; 330,000 compounds, 0.33% hits; AID 435022; in the data active = inhibition above about 35%
Beta apoptosis – blocks beta cell apoptosis. INS-1E cytokine-induced death, ATP luminescence, 48 h; percent of positive-control rescue, neutral wells zero. protection from apoptosis, % (test concentration not listed). 300,000 compounds, 0.8% hits. AID 435005;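 active = Every replicate reaches about 75%, or at least half do and their mean reaches it too, limit read from the data; inconclusive = At least half of replicates reach the limit but their mean does not; inactive = Under half of replicates reach the limit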;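 also: 0% = cytokine-treated negative control wells and 100% = positive control rescue; higher means more ATP so stronger rescue from cytokine killing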
Jurkat NFkB inh – lowers PMA/ionomycin-induced NF-kB signal in Jurkat cells. inhibition, % at 4 µM. 330,000 compounds, 0.53% hits. AID 435003. PMA/ionomycin-induced NF-kB luciferase reporter, luminescence; in the data active = inhibition above about 50%
Gli-Sufu block – antagonists of Gli-Sufu signaling. Sufu-KO-LIGHT fibroblasts, Gli luciferase reporter luminescence. inhibition, % at 5 µM. 340,000 compounds, 0.74% hits. AID 588413;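 active = inhibition above about 55%, limit read from the data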;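 also: 0% = DMSO-treated cells and 100% = wells with medium but no cells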
CSC inhib – cancer stem cell inhibition | cancer stem cell-like cells viability, luminescence | inhibition, % at 7.5 µM | 300,000 compounds, 1.1% hits | AID 2717; in the data active = inhibition above about 75%; inconclusive = no clear call, values can overlap the other calls; tested in HMLE shEcad cells
Mdm2 MdmX conf – human Mdm2/MdmX binding inhibition, confirmed | 10,000 compounds, 55% hits | shares compounds with Mdm2-MdmX inh | luminescent assay | AID 489028 | inhibition, % at 8 µM; in the data active = inhibition above about 40%
FLuc counter – counter-screen for Mdm2/MdmX inhibitors: full-length luciferase | shares compounds with Mdm2-MdmX inh | SaOS-2 full-length luciferase counterscreen, luminescence | inhibition, % at 8 µM | 6,200 compounds, 77% hits | AID 504607;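 active = mean inhibition at 8 µM reaching about 37%, which flags the compound as non-specific, limit read from the data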;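 also: p53-null SaOS-2 cells with luciferase driven by a doxycycline-inducible promoter; compound on cells about two nights before reading with doxycycline added after day one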
Gli-Sufu confirm – confirmation of Gli-SUFU pathway antagonists. shares compounds with Gli-Sufu block. Sufu-KO-LIGHT cells, Gli luciferase reporter, luminescence. inhibition, % at 5 µM. 2,500 compounds, 40% hits;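 active = mean inhibition at 5 µM reaching about 45%, limit read from the data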;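 also: plate controls were DMSO-treated cells for no effect and wells lacking cells for full effect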
SufuKO cytotox – cytotoxic in Gli-SUFU antagonist counter-screen | shares compounds with Gli-Sufu block | 2,500 compounds, 32% hits | cytotoxicity, % at 5 µM | Sufu-KO-LIGHT cells cytotoxicity, ATP luminescence;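 active = mean cytotoxicity at 5 µM above about 25%, limit read from the data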;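 also: cells exposed to compound overnight for roughly 16 to 18 hours; plate controls were DMSO wells with cells for no effect and medium without cells for full effect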
Wnt3a cs – counter-screen for Gli-SUFU antagonists: Wnt3a reporter inhibition. shares compounds with Gli-Sufu block. Wnt-LIGHT cells, Wnt3a-driven luciferase reporter, luminescence. inhibition, % at 6.25 µM. 2,500 compounds, 20% hits;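 active = mean inhibition above about 25%, limit read from the data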
Active calls of the source: *; u = inconclusive; x = no result shown.

SMILES	Mdm2-MdmX inh	697 NFkB inh	Beta apoptosis	Jurkat NFkB inh	Gli-Sufu block	CSC inhib	Mdm2 MdmX conf	FLuc counter	others
Cc1cccc(N2C(=O)NC(=O)/C(=C\c3cccn3-c3ccc(Cl)cc3)C2=O)c1	72.8*	24.6	12.2	22.0	16.1	3.8	39.8	69.2*
CC(CC(C#N)(c1ccccc1)c1ccccc1)N1CCOCC1 (stereo not drawn)	x	x	x	x	5.9	x	x	x
ClC1=C(Cl)C2(Cl)C3C(Cl)C=CC3C1(Cl)C2(Cl)Cl (stereo not drawn)	34.8	5.3	-1.5	-5.7	11.7	u	x	x
CC1CC(C)(O)CC(C(O)CC2CC(=O)NC(=O)C2)C1=O (stereo not drawn)	x	x	x	x	83.8*	x	x	x
CCCCC1(CC)COP(=O)(OCC(Cl)(Cl)Cl)OC1 (stereo not drawn)	x	x	x	x	2.7	x	x	x
CN1C(=O)/C(=C/C=C/c2ccco2)C(=O)NC1=S	-13.7	-25.0	-8.0	-16.4	-3.1	-28.0	x	x
Cc1ccc(-n2c(/C=C/c3ccccn3)nc3ccccc3c2=O)cc1	58.5*	8.7	x	-6.0	9.7	x	17.0	x
COc1ccc(/C=C/C(=O)c2c(O)n(CCC3=CCCCC3)c(=O)[nH]c2=O)cc1	53.2*	0.0	-5.4	1.8	-1.1	119.5*	26.5	x
CN1/C(=C\C=C2C(=O)NC(=O)NC2=O)C(C)(C)c2ccccc21	6.4	-11.0	8.2	-1.6	2.7	35.4	x	x
O=c1c2ccccc2nc(/C=C/c2ccccc2O)n1-c1ccccc1O	82.0*	-6.7	6.3	3.0	x	44.5	56.4*	63.5*
Brc1ccc(-[n+]2c(-c3ccccc3)cc(-c3ccccc3)cc2-c2ccccc2)cc1	86.7*	-36.7	128.7*	40.7	56.1*	44.1	74.0*	24.1	Gli-Sufu confirm=78.9*;SufuKO cytotox=7.8;Wnt3a cs=5.7
O=C(NCc1cccnc1)Nc1ccc([N+](=O)[O-])cc1	12.2	-10.0	81.1*	9.5	-4.9	-0.8	x	x
O=C(CCN1CCCCC1)Nc1ccc(Cl)cc1C(=O)c1ccccc1	16.9	-17.8	-4.6	-12.8	5.3	-1.7	x	x
Cc1ccc2c(c1)[C@@H]1CN(C)CC[C@@H]1N2C(=O)Nc1cccc(C(F)(F)F)c1	51.8*	22.6	4.6	15.3	-0.7	x	19.8	x
COc1cc(/C=C/c2nc3ccccc3c(=O)n2-c2ccc(O)cc2)ccc1O	77.4*	13.3	2.6	-6.8	24.0	26.8	45.9*	95.1*
NC(N)=N/N=C/c1ccc(N2CCOCC2)cc1	38.5	8.2	-1.3	48.6	11.6	4.5	x	x
Cn1c(=O)c2c(nc(-c3ccc(N(CCCl)CCCl)cc3)n2C)n(C)c1=O	x	x	x	x	-0.2	x	x	x
C[N+]1=C(/C=C/Nc2ccccc2)C(C)(C)c2ccccc21	0.8	-10.4	x	0.5	63.2*	x	x	x	Gli-Sufu confirm=65.9*;SufuKO cytotox=26.2*;Wnt3a cs=12.4
CC1(C)C(C(=O)N2CCN(c3ccc(Cl)cc3)CC2)C1(C)C	-29.3	-28.6	6.7	-9.6	0.5	0.1	x	x
CCCCOc1ccc(CN2CCN(CCO)CC2)cc1	-17.9	-9.6	-7.1	-28.0	-2.5	29.8	x	x
CCC1CN2CCc3cc(OC)c(OC)cc3C2CC1CC1NCCc2c1[nH]c1ccc(O)cc21 (stereo not drawn)	x	x	x	x	86.5*	x	x	x
CNC(=O)Oc1ccccc1C1CCCCC1	x	x	x	x	-1.9	x	x	x
C=C1[C@@H](C)[C@H]2[C@H](Cc3ccccc3)NC(=O)[C@]23OC(=O)/C=C/[C@H](O)CCC[C@@H](C)C/C=C/[C@H]3[C@@H]1O	82.5*	11.9	-11.3	18.6	56.6*	50.3	71.2*	53.2*	Gli-Sufu confirm=36.3;SufuKO cytotox=46.2*;Wnt3a cs=58.0*
COc1ccc(CC(=O)N(CCN(C)C)CC2CCCN(Cc3ccccc3F)C2)cc1 (stereo not drawn)	20.7	1.9	x	-9.6	50.2	1.5	x	x	Gli-Sufu confirm=29.1;SufuKO cytotox=10.6;Wnt3a cs=-2.0
CC(O)C1C=CC=CC(=O)OC2CC3OC4C5OC5(C)C(O)CC4(COC(=O)C(O)C(C)CCO1)C2(C)C31CO1 (stereo not drawn)	x	x	x	x	91.9*	x	x	x
SMILES	Mdm2-MdmX inh	697 NFkB inh	Beta apoptosis	Jurkat NFkB inh	Gli-Sufu block	CSC inhib	Mdm2 MdmX conf	FLuc counter	others
O=C1NC(=O)C(CCc2ccncc2)(Cc2cccc(Cl)c2Cl)C(=O)N1c1ccc(Br)cc1 (stereo not drawn)	57.7*	-45.9	-1.5	35.7	33.4	65.8	54.4*	42.7*
CC(=O)c1c(C)n(Cc2ccccc2Cl)c2ccc(O)cc12	52.2*	-7.9	-17.6	-7.8	-6.0	16.8	38.3	109.6*
COc1ccc2c(c1OC)CN1CCc3cc4c(cc3[C@H]1C2)OCO4	2.4	-17.2	13.6	3.8	39.7	-19.3	x	x
O=C(COc1ccc(Cl)cc1)N(c1ccc(Cl)cc1)C1CN2CCC1CC2 (stereo not drawn)	51.4*	-2.4	2.4	-7.3	14.8	8.0	38.9	74.9*
CC(C)(C)c1ccc(O)c(N=Cc2c(O)ccc3ccccc23)c1	50.2*	-8.0	x	13.5	-8.1	30.5	17.6	x
C=CCN(CC=C)Cc1c[nH]c2ccccc12	11.9	-12.4	107.0*	12.8	-0.1	-13.1	x	x
COC(=O)C1=C(c2ccc(F)cc2OCc2ccccc2)C[C@@H]2CC[C@H]1N2C(=O)N1CCC(O)(c2ccc(Cl)cc2)CC1	68.6*	-1.0	8.2	-5.2	12.1	x	28.6	x
NC(=Nc1ccccc1)NN=Cc1c[nH]c2ccccc12	x	x	x	x	15.7	x	x	x
COc1ccc2c(c1)C1(C(=O)O)CC=CCC1(C(=O)O)C2 (stereo not drawn)	x	x	x	x	25.9	x	x	x
Cc1ccc2c(C)c3ccc4ccccc4c3c[n+]2c1	x	x	x	x	31.3	x	x	x
COc1ccc(N/N=C/c2c(O)n(-c3ccc(C)c(C)c3)c(=O)[nH]c2=O)cc1	-7.4	9.2	-7.3	18.3	0.4	117.3*	x	x

Bioassay records from PubChem.
